By AC50 is commonly meant the concentration giving half of the maximal activity seen.

The results in this text go back to PubChem BioAssay (EPA / NIEHS).

Inconclusive results are not listed. Activity calls are given as the source filed them. How the source made its calls, unless noted: active means hit-call score of the fitted dose curve at least 0.9, where 1 is the maximum; inactive means score below 0.9.

The nature of assay [1]: ACEA_ER_80hr: ACEA Biosciences xCELLigence Real-Time Cell Analysis on Estrogen Receptor Agonism for Proliferation (AID 2282667; active means hit-call score of the fitted dose curve at least 0.9, where 1 is the maximum). The following applies: T47D proliferation, impedance (xCELLigence), 80 h. The gist of the method:
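T47D human breast cells were seeded on electrode plates, monitored overnight, then exposed continuously to compounds in eight-point 1:4 dilutions from 100 uM (max 0.5% DMSO). Impedance-based growth was read at 80 h, fitted upward relative to DMSO.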

A short description of assay [2]: ATG_CRE_CIS: Attagene CIS-FACTORIAL HepG2 Assay for human cAMP Responsive Element (CRE) binding protein 3 (AID 2282926). The following applies: HepG2 CRE cis-reporter, Attagene multiplexed mRNA; actives raise or lower the signal. The gist of the method: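 Capillary electrophoresis of 6-FAM-labelled, HpaI-digested PCR products quantified reporter transcripts. These came from HepG2 transiently transfected with cis-element reporters and exposed to test chemicals for 24 hours, with DMSO defining baseline activity.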

Assay [3] deals with CCAAT/enhancer-binding protein beta (Homo sapiens) (UniProt P17676). Briefly: ATG_C_EBP_CIS: Attagene CIS-FACTORIAL HepG2 Assay for human CCAAT/Enhancer Binding Protein (C/EBP) beta (AID 2282927). As to conditions: HepG2 Attagene cis-factorial transcription factor reporter; actives raise or lower the signal. The procedure, abridged:
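Transiently transfected HepG2 (MRTU library, endogenous TF-driven promoters); 24 h dosing; total RNA → oligo(dT) RT → PCR → 6-FAM primer extension → HpaI digest → CE; fit bidirectionally vs DMSO.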

Assay [4] is described as follows: ATG_CMV_CIS: Attagene CIS-FACTORIAL HepG2 Assay for human CMV (Internal Marker) (AID 2282928).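 Further: endpoint acts as a background internal control marker rather than a target.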 The following applies: HepG2 CMV promoter reporter, transcription factor profiling; actives raise or lower the signal. The gist of the method: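 Fluorescence intensity of RT-PCR-derived reporter fragments, resolved by capillary electrophoresis, gives the signal. HepG2 liver cells bearing transfected cis-element reporters were treated 24 h; activity in either direction was fit relative to DMSO-treated controls.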

Assay [5] is described as follows: ATG_DR4_LXR_CIS: Attagene CIS-FACTORIAL HepG2 Assay for human Liver X Receptor (LXR), DR4 submotif (AID 2282929). As to conditions: HepG2 Attagene DR4 cis-reporter, mRNA transcription; actives raise or lower the signal. The gist of the method:
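Endogenous factor activity at a DR4 cis-element is read as reporter mRNA in transiently transfected HepG2 cells. Exposure lasts 24 h; transcripts are amplified, fluorescently labelled and sized by capillary electrophoresis, with DMSO as baseline.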

Assay [6] concerns the target Aryl hydrocarbon receptor (Homo sapiens) (UniProt P35869). As to the kind of experiment: ATG_Ahr_CIS: Attagene CIS-FACTORIAL HepG2 Assay for human Aryl Hydrocarbon Receptor (Ahr) (AID 2282930). As to conditions: HepG2 AhR cis-factorial reporter transcription; actives raise or lower the signal. The gist of the method:
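Read-out: reporter mRNA quantified by RT-PCR with fluorescent primer extension and capillary electrophoresis. Human HepG2 liver cells carried transfected cis-promoter reporter units and were exposed to chemical for 24 h; gain or loss fitted relative to DMSO.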

A short description of assay [7]: ATG_AP_1_CIS: Attagene CIS-FACTORIAL HepG2 Assay for human Activator Protein 1 (AP-1) (AID 2282931). As to conditions: HepG2 Attagene cis-factorial AP-1 reporter mRNA; actives raise or lower the signal. The procedure, abridged: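 Fluorescence of labelled PCR fragments separated by capillary electrophoresis gives reporter mRNA levels. HepG2 with transfected cis-regulated reporter units, 24 h exposure; DMSO serves as baseline for bidirectional curve fits.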

The nature of assay [8]: ATG_AP_2_CIS: Attagene CIS-FACTORIAL HepG2 Assay for human Activator Protein 2 (AP-2) (AID 2282932). The following applies: HepG2 AP-2 cis-reporter, Attagene transcription factor profiling; actives raise or lower the signal. The gist of the method: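 Liver-derived HepG2 line, cis-reporter system measuring endogenous factors; 24 h dosing; reporter mRNA detected by fluorescent RT-PCR and capillary electrophoresis.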

A short description of assay [9]: ATG_BRE_CIS: Attagene CIS-FACTORIAL HepG2 Assay for human Bone Morphogenetic Protein (BMP) Response Element (BRE) (AID 2282933). As to conditions: HepG2 BMP response element reporter, Attagene transcription factor profiling; actives raise or lower the signal. The gist of the method:
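A HepG2 multiplex reporter system measured inducible reporter mRNA 24 h post-dosing. Detection: RT-PCR, 6-FAM primer extension, HpaI digestion, capillary electrophoresis. Activity fitted bidirectionally relative to DMSO.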

Assay [10] addresses Transcription factor E2F1 (Homo sapiens) (UniProt Q01094). As to the kind of experiment: ATG_E2F_CIS: Attagene CIS-FACTORIAL HepG2 Assay for human E2F Transcription Factor 1 (AID 2282935). The following applies: HepG2 Attagene cis-reporter, E2F reporter RNA transcripts; actives raise or lower the signal. The procedure, abridged: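 Liver-derived HepG2 cells expressing transfected promoter-driven reporter units received test chemical for 24 hours. Signal gains or losses were fitted bidirectionally against DMSO.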

The nature of assay [11]: ATG_E_Box_CIS: Attagene CIS-FACTORIAL HepG2 Assay for human Enhancer Box (E-box) (AID 2282936). The following applies: HepG2 E-box cis-reporter transcription, actives raise or lower the signal. The gist of the method: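 In this cell-based setup, HepG2 cells bearing transfected promoter-driven reporter units were exposed to chemicals for 24 h; reporter transcripts were amplified, 6-FAM-labelled, cut with HpaI and sized by capillary electrophoresis.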

The nature of assay [12]: ATG_M_61_CIS: Attagene CIS-FACTORIAL HepG2 Assay for M61 Transcription Factor (Internal Marker) (AID 2282937). As to conditions: HepG2 Attagene CIS-FACTORIAL M61 internal marker reporter; actives raise or lower the signal. The procedure, abridged:
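This endpoint serves as an internal background control within a multiplexed HepG2 cis-reporter panel. Cells are exposed for 24 h; reporter mRNA is amplified, fluorescently labelled and sized by capillary electrophoresis, with DMSO as negative control.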

Assay [13] can be described thus: ATG_EGR_CIS: Attagene CIS-FACTORIAL HepG2 Assay for human Early Growth Response 1 (EGR1) (AID 2282938). As to conditions: HepG2 Attagene CIS-FACTORIAL EGR reporter mRNA; actives raise or lower the signal. The gist of the method: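 HepG2, transient MRTU transfection (cis promoters), 24 h compound. RNA → RT (oligo-dT) → PCR → 6-FAM labelling → HpaI cut → CE fluorescence. Bidirectional fit, DMSO baseline.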

Assay [14] is described as follows: ATG_M_19_CIS: Attagene CIS-FACTORIAL HepG2 Assay for M19 Transcription Factor (Internal Marker) (AID 2282939). The following applies: HepG2 Attagene CIS-FACTORIAL M19 internal marker reporter; actives raise or lower the signal. The procedure, abridged:
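Chemical-treated HepG2 (24 h) with MRTU constructs; reporter transcripts detected by fluorescent RT-PCR fragment analysis on capillary electrophoresis. Internal background marker, DMSO as baseline.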

Assay [15] is described as follows: ATG_ERE_CIS: Attagene CIS-FACTORIAL HepG2 Assay for Estrogen Response Element (ERE) (AID 2282940). As to conditions: HepG2 ERE cis-reporter, Attagene RNA transcript; actives raise or lower the signal. The procedure, abridged:
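Human liver cells (HepG2) bearing transiently transfected, promoter-regulated reporter units were exposed 24 h. Reporter mRNA induction was detected by capillary electrophoresis of labelled RT-PCR products and fitted bidirectionally to DMSO.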

Assay [16] can be described thus: ATG_Ets_CIS: Attagene CIS-FACTORIAL HepG2 Assay for human Erythroblast Transformation Specific (ETS) (AID 2282941). As to conditions: HepG2 ETS cis-reporter transcription, actives raise or lower the signal. The gist of the method:
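Multiplexed reporter transcript profiling: HepG2, 24 h treatment, total RNA to cDNA, PCR, 6-FAM labelling, HpaI cut, capillary electrophoresis. Gain- or loss-of-signal fitted against DMSO.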

Assay [17] concerns the target Hepatocyte nuclear factor 3-beta (Homo sapiens) (UniProt Q9Y261). Briefly: ATG_FoxA2_CIS: Attagene CIS-FACTORIAL HepG2 Assay for human Forkhead box A2 (FOXA2) (AID 2282942). As to conditions: HepG2 cis-reporter transcription factor activity, 24 h; actives raise or lower the signal. The gist of the method:
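Cells: HepG2, transient multiplex reporter transfection. Exposure 24 h. Detection: reporter-specific RT-PCR, fluorescent labelling, restriction digest, capillary electrophoresis. Analysis: bidirectional curve fit, DMSO as negative control.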

Assay [18] is described as follows: ATG_FoxO_CIS: Attagene CIS-FACTORIAL HepG2 Assay for human Forkhead box O (FoxO) (AID 2282943). As to conditions: HepG2 Attagene cis-reporter, FoxO element, mRNA; actives raise or lower the signal. The gist of the method: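 Read-out: fluorescence of 6-FAM-labelled reporter cDNA fragments resolved by capillary electrophoresis. Transiently transfected HepG2 cells were dosed for 24 h; activity fitted in both directions relative to DMSO controls.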

A short description of assay [19]: ATG_GATA_CIS: Attagene CIS-FACTORIAL HepG2 Assay for human GATA Binding Protein (AID 2282944). The following applies: HepG2 GATA cis-element reporter, Attagene multiplex mRNA; actives raise or lower the signal. The gist of the method:
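Transfected cis-reporter HepG2 cells were treated with chemicals for 24 hours. Total RNA was then converted to cDNA, amplified with reporter-specific primers and analysed by fluorescent capillary electrophoresis, using DMSO-treated wells as baseline.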

Chain of Aryl hydrocarbon receptor (Homo sapiens) (P35869 whole entry, looked up): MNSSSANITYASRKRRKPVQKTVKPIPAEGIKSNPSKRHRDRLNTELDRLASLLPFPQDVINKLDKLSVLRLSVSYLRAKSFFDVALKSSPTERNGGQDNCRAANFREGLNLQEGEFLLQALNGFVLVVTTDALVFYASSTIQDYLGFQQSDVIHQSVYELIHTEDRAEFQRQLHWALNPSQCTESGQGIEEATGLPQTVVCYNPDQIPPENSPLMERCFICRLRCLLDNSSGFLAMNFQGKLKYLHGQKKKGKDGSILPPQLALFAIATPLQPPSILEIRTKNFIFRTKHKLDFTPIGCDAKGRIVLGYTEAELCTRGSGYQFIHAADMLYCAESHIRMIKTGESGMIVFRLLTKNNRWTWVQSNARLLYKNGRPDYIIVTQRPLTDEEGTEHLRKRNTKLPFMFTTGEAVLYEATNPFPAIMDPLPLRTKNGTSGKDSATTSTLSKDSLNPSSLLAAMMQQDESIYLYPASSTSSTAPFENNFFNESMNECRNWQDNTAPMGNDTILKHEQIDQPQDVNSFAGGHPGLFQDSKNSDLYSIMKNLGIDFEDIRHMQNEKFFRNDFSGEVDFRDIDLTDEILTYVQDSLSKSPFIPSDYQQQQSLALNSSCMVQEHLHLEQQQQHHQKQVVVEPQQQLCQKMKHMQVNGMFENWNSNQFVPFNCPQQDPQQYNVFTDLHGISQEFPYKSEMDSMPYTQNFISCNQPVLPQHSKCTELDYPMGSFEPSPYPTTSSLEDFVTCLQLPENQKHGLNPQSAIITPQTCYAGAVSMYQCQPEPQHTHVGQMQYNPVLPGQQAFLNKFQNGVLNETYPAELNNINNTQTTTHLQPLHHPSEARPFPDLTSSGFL
Chain of Transcription factor E2F1 (Homo sapiens) (Q01094 whole entry, looked up): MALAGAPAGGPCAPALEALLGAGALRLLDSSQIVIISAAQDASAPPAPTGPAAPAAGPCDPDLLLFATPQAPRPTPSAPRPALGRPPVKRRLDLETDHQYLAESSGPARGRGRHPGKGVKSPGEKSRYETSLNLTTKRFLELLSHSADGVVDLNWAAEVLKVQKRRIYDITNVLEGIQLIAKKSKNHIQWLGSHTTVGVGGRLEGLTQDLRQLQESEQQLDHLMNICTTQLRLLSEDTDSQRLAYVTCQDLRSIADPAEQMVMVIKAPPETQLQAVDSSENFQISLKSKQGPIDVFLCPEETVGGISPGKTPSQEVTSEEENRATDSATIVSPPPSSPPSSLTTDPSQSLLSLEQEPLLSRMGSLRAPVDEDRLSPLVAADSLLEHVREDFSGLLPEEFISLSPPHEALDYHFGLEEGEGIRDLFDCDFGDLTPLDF
Chain of Hepatocyte nuclear factor 3-beta (Homo sapiens) (Q9Y261 whole entry, looked up): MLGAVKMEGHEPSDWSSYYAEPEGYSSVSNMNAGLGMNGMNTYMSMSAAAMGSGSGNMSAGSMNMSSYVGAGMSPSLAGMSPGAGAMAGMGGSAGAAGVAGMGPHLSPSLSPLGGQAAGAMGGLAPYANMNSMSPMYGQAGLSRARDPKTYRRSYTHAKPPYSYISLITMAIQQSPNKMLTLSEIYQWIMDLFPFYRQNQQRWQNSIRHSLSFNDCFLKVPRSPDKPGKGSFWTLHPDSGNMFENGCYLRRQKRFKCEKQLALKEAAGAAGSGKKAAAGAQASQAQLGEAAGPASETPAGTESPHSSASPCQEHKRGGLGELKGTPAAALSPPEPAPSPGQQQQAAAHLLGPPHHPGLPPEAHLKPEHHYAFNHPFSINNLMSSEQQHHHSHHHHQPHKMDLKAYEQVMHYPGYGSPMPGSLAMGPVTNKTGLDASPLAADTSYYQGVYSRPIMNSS
Chain of CCAAT/enhancer-binding protein beta (Homo sapiens) (P17676 whole entry, looked up): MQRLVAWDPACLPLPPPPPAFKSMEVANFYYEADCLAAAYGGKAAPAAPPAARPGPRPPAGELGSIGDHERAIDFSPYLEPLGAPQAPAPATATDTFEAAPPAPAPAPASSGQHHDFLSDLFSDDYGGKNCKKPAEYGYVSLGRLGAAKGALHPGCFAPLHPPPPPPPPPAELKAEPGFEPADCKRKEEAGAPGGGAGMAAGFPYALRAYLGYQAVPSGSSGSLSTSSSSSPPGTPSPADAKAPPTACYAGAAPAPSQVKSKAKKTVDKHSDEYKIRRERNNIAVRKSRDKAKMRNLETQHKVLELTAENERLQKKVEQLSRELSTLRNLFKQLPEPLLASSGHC

For the molecule `OC(O)C(F)(F)C(F)(F)F`, the molecule was called inactive in [1], in assay [2], in assay [3], in assay [6], in [8] and in assay [9]. Moreover, the molecule was classed as inactive in assay [10], in assay [11], in [12], in assay [13], in [14] and in assay [15]. In addition, the call in assay [16], in assay [17], in assay [18] and in assay [19] was inactive. The figures for the AC50 in assay [4], in [5] and in assay [7] were 117 µM (active), 150 µM (active) and 96 µM (active), respectively.

As to `CCCCCCCCCCCCCC[P+](CCCC)(CCCC)CCCC`, the half-maximal activity concentration (AC50) was 0.0203 µM (active) in assay [1], 0.758 µM (active) in assay [2] and 0.745 µM (active) in assay [9]. The result in assay [3], in assay [4], in assay [5], in assay [6], in assay [7] and in assay [8] was inactive. Further, the result in assay [10], in [11], in assay [12], in assay [13], in assay [14] and in assay [15] was inactive. The result in assay [16], in [17], in assay [18] and in assay [19] was inactive.

As for `O=C(O)C(F)(F)OC(F)(F)C(F)(F)OC(F)(F)C(F)(F)OC(F)(F)F`, the half-maximal activity concentration (AC50) is 13.2 µM (active) in assay [1], 66.5 µM (active) in assay [4] and 66.5 µM (active) in assay [7]. Moreover, the call in assay [2], in assay [3], in [5], in assay [6], in assay [8] and in assay [9] was inactive. The molecule was called inactive in assay [10], in assay [11], in assay [12], in [13], in assay [14] and in assay [15]. For the same molecule, the molecule was called inactive in assay [16], in assay [17], in assay [18] and in [19].

For the molecule `CCOC(=O)C1CC(=O)C(=C(O)C2CC2)C(=O)C1` (stereo not given), the call in assay [1], in assay [2], in assay [3], in [4], in [5] and in [6] was inactive. Moreover, the outcome in [7], in assay [8], in [9], in assay [10], in assay [11] and in assay [12] was inactive. Moreover, the molecule was called inactive in assay [13], in [14], in assay [15], in assay [16], in [17] and in assay [18]. In addition, the call in [19] was inactive.

Turning to `O=C(O)C(F)(F)C(F)(F)C(F)(F)OC(F)(C(F)(F)F)C(F)(F)F`, the outcome in [1], in assay [2], in [3], in [4], in assay [6] and in [7] was inactive. Also, the call in [8], in assay [9], in assay [10], in assay [11], in assay [12] and in [13] was inactive. The molecule was called inactive in assay [14], in assay [15], in assay [16], in assay [17], in assay [18] and in assay [19]. Moreover, in [5], the half-maximal activity concentration (AC50) is 238 µM (active).
